A short description of test [1]: compound effects on differentiated 3T3-L1 adipocyte viability – cell-based, 3T3-L1 adipocytes, calcein-AM fluorescence, 48 h, basal, profiling panel (AID 1163). As to conditions: 3T3-L1 adipocytes viability, higher = more signal.
Test [2] is described as follows: compound effects on hepatocellular carcinoma cell viability – HepG2, calcein-AM fluorescence, 48 h, basal, profiling panel (AID 1164). To be noted: higher = more signal.
Test [3] is described as follows: compound effects on multiple myeloma cell viability – MM1S, calcein-AM fluorescence, 48 h, basal, profiling panel (AID 1165). As to conditions: higher = more signal.
A short description of test [4]: calcein-AM signal in unstimulated myeloma cells – cell-based, calcein-AM fluorescence, 48 h, PK04 Diversity Set, profiling panel (AID 1166).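 Note: cells grown under basal conditions without added stimulus.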 To be noted: RPMI8226 myeloma viability, higher = more signal.
Test [5] in a line: JC-1 mitochondrial signal, unstimulated HepG2 cells – cell-based, JC-1 fluorescence, 24 h, 100 nL compound, profiling panel (AID 1167). To be noted: HepG2 mitochondrial potential, higher = more signal.
Test [6] in a line: JC-1 mitochondrial signal, unstimulated adipocytes – cell-based, JC-1 fluorescence, 3T3-L1 adipocytes, 24 h, 100 nL compound, profiling panel (AID 1168). As to conditions: JC-1 mitochondrial fluorescence, higher = more signal, called active from +8 up or from −8 down.
A short description of test [7]: JC-1 mitochondrial signal, unstimulated myeloma cells – cell-based, JC-1 fluorescence, RPMI8226, 24 h, 100 nL compound, profiling panel (AID 1169). To be noted: JC-1 mitochondrial potential fluorescence, higher = more signal.
Test [8] is described as follows: JC-1 mitochondrial signal, unstimulated MM1S myeloma – cell-based, JC-1 fluorescence, 24 h, 100 nL compound, profiling panel (AID 1170). To be noted: MM1S mitochondrial potential, higher = more signal.
Test [9] can be described thus: resazurin metabolic signal in A549 cells – cell-based, resazurin fluorescence, 24 h, PK04 Diversity Set, profiling panel (AID 1171). To be noted: A549 viability, higher = more signal, called active from +8 up or from −8 down.
Test [10] is described as follows: resazurin metabolic signal in HepG2 cells – cell-based, resazurin fluorescence, 24 h, PK04 Diversity Set, profiling panel (AID 1172). To be noted: HepG2 viability, higher = more signal. (The colour change of resazurin is a common sign of viable cells or microbes.)
Test [11] is described as follows: budding yeast growth changes without added modifier – OD600, strain BY4716, 24 h, basal condition, primary screen (AID 1173). To be noted: S. cerevisiae BY4716 growth, OD600, 24 h; higher = more signal, called active from +8 up or from −8 down.
Test [12] in a line: viability profiling in MM1S myeloma cells – cell-based, resazurin fluorescence, basal, 24 h, PK04 Diversity Set, profiling panel (AID 1174). To be noted: higher = more signal, called active from +8 up or from −8 down.
Test [13] concerns the target Dihydroorotate dehydrogenase (quinone), mitochondrial (Plasmodium falciparum (isolate 3D7)) (UniProt Q08210). Nature of the test: inhibition of P. falciparum DHODH – biochemical, C-terminal His tag, absorbance 600 nm, primary screen (AID 1175).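 Note: recombinant parasite enzyme with a five histidine tag at its C terminus.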 To be noted: PfDHODH enzyme, DCIP absorbance 600 nm; higher = more signal, called active from +8 up or from −8 down.
Test [14] is described as follows: growth modulation of vineyard yeast isolate – strain RM11-1a, OD600, basal, 24 h, primary screen (AID 1177).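 Note: cultures grown under basal conditions with no added stressor.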 To be noted: S. cerevisiae RM11-1a growth, OD600, 24 h; higher = more signal, called active from +8 up or from −8 down.
Test [15] can be described thus: growth of efflux-deficient E. coli DRC39 – strain DRC39, OD650, 24 h, E. coli filamentation inducers, primary screen (AID 1178).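 Note: growth measured as culture turbidity by optical density at 650 nm.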 To be noted: E. coli DRC39 acrAB, higher = more signal, called active from +8 up or from −8 down.
The nature of test [16]: growth of efflux-deficient E. coli DRC39 – strain DRC39, OD650, 48 h, E. coli filamentation inducers, primary screen (AID 1179).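 Note: screen aims at cell division blockers that make cells filament.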 To be noted: E. coli DRC39 delta-acrAB growth, higher = more signal, called active from +8 up or from −8 down.
Test [17] can be described thus: viability profiling in RPMI8226 myeloma cells – cell-based, resazurin fluorescence, basal, 24 h, PK04 Diversity Set, profiling panel (AID 1180).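 Note: RPMI8826 multiple myeloma cell line at 5000 cells per well.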 To be noted: higher = more signal.
Test [18] has as its target E3 ubiquitin-protein ligase XIAP (Homo sapiens) (UniProt P98170). Description: small molecules binding XIAP protein – biophysical, small-molecule microarray, fluorescence 635 nm, primary screen (AID 1181).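 Note: score merges 667 nm emission and signal to noise over triplicate slides.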 As to conditions: higher = more signal.
Test [19] concerns XIP peptide (Xip251-270) binding. Description: XIP fragment 251-270 binding compounds – biochemical, small-molecule microarray, fluorescence 635/667 nm, 0.1 µg/mL protein, primary screen (AID 1182). To be noted: fluorescent protein binding, 635 nm, higher = more signal, called active from +8 up or from −8 down.
Another test deals with XIP peptide (Xip251-270). Description: compounds binding XIP fragment 251-270 – biochemical, small-molecule microarray, fluorescence 635/667 nm, 0.5 µg/mL protein, primary screen (AID 1183). To be noted: fluorescence 635 nm, higher = more signal.

Active and inactive are the calls of the source.

Chain of Dihydroorotate dehydrogenase (quinone), mitochondrial (Plasmodium falciparum (isolate 3D7)) (Q08210 whole entry, looked up): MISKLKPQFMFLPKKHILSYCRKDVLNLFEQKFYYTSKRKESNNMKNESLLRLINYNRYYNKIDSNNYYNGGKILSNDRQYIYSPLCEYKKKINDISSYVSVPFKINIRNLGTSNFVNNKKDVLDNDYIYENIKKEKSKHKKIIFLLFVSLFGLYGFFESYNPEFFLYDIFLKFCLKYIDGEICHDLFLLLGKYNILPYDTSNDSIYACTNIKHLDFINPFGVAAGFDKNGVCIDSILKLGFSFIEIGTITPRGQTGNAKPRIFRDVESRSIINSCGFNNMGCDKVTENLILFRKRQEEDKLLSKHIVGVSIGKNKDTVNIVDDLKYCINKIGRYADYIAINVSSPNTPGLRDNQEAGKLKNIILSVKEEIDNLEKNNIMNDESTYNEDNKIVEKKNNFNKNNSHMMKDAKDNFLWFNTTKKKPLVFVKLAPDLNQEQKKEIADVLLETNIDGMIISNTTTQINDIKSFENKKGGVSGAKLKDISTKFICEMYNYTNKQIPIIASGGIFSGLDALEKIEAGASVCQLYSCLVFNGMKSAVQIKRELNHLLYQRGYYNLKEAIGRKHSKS
Chain of E3 ubiquitin-protein ligase XIAP (Homo sapiens) (P98170 whole entry, looked up, the tested form may be a part): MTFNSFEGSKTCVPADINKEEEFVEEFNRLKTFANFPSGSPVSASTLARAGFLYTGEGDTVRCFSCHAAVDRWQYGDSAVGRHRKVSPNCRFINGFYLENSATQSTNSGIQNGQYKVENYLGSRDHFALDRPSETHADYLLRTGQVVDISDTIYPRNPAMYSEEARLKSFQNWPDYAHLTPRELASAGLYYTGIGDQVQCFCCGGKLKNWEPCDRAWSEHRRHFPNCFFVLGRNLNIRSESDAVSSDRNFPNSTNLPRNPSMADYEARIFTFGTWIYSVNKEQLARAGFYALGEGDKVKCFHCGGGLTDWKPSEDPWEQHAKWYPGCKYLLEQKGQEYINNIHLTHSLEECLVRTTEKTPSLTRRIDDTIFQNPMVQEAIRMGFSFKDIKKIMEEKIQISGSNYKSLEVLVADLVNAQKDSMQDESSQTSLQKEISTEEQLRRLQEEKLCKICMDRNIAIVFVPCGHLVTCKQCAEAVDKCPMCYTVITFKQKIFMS

With `CC(C)[Si](C#C[Si](C(C)C)(C(C)C)C(C)C)(O[C@H](C)c1cn([C@H](C)c2ccccc2)nn1)C(C)C`, the z-score was 0.517 in [1]; 0.417 in test [2]; -0.908 in [3]; 1.5 in [4]; 2.71 in test [5]; 1.94 (inactive) in [6]. Besides, the z-score in test [7] was -0.87; in test [8] it was 0.265; in [9], 3.13 (inactive); in test [10], 1.3; in test [11], -0.0779 (inactive); in test [12], 2.34 (inactive). Also, the z-score in test [14] was -1.88 (inactive); in test [15], 2.06 (inactive); in [16] it was 0.944 (inactive); in [17], 2.41. For the same molecule, the composite z-score in test [13] was -0.32 (inactive); in [18], -0.0559; in test [19] it was -0.608 (inactive); with XIP peptide (Xip251-270), 0.193.

Consider `C=C(CCCC)/C(=C/C[C@@H](OC(=O)c1ccncc1)c1ccc(OCCO)cc1)c1cnc2ccccc2c1`, for which the z-score in [1] was 1.56; in [2] it was -0.375; in test [3] it was -1.52; in [4], -0.393; in test [5], 2.07; in [6], -0.0617 (inactive). For the same molecule, the z-score in test [7] is -0.344; in test [8] it was 0.279; in test [9], 0.395 (inactive); in test [10], 0.0347; in [11] it was -2.64 (inactive); in [12] it was 0.803 (inactive). The z-score in test [14] was 0.365 (inactive); in [15] it was 1 (inactive); in [16], 0.734 (inactive); in test [17], 1.59. The composite z-score in test [13] was -2.2 (inactive); in [18], -0.035; in test [19] it was 0.384 (inactive); with XIP peptide (Xip251-270), 0.697.

Regarding `CN1C=C(C(=O)OCCS(C)(=O)=O)C(C(=O)OCCS(C)(=O)=O)=CC(CCCO)=CC1c1cccs1` (stereo not given), the z-score in test [1] was 0.778; in [2], 0.615; in test [3], 0.175; in test [4], -0.249; in test [5], 1.9; in [6], 1.93 (inactive). For the same molecule, the z-score is 0.0813 in test [7]; 0.885 in test [8]; 0.776 (inactive) in test [9]; 0.666 in test [10]; -3.06 (inactive) in [11]; 1.07 (inactive) in [12]. Besides, the z-score was -1.01 (inactive) in test [14], 1.26 (inactive) in test [15], 0.676 (inactive) in test [16] and 0.602 in test [17]. For the same molecule, the composite z-score in test [13] is -4.08 (inactive); in test [18], 0.0374; in test [19], -0.64 (inactive); with XIP peptide (Xip251-270), -0.254.

Consider `COCCOC(=O)N1C(=O)[C@@]2(c3cc(C#CCCO)ccc31)[C@H](c1ccccc1OCCO)N1[C@H](c3ccccc3)[C@H](c3ccccc3)OC(=O)[C@H]1[C@@H]2C(=O)NC[C@H](O)c1ccccc1`, for which the z-score is 0.915 in [1]; -0.527 in test [2]; -0.377 in [3]; -1.11 in [4]; 0.278 in test [5]; 1.96 (inactive) in test [6]. For the same molecule, the z-score in [7] was -0.73; in test [8], -1.3; in [9], 1.56 (inactive); in test [10], 1.43; in test [11], -0.769 (inactive); in test [12], 0.716 (inactive). In addition, the z-score in test [14] was -0.404 (inactive); in [15], 2.24 (inactive); in [16], 2.23 (inactive); in test [17], 0.433. Also, the composite z-score is -0.375 (inactive) in test [13], -0.0446 in test [18], 0.533 (inactive) in test [19] and 0.705 in the test with XIP peptide (Xip251-270).

Consider `CC(C)NC(=O)[C@@H]1c2ccccc2C(=O)N(Cc2cc(F)cc(C(F)(F)F)c2)[C@H]1c1ccc(CO)cc1`, for which the z-score was 1.41 in test [1]; 0.813 in [2]; 0.404 in [3]; 0.252 in test [4]; 1.59 in [5]; -0.64 (inactive) in test [6]. Besides, the z-score is -0.834 in test [7]; 0.621 in [8]; 1.84 (inactive) in [9]; 0.641 in test [10]; -0.518 (inactive) in test [11]; 1.39 (inactive) in test [12]. The z-score in test [14] was -0.284 (inactive); in [15], 1.33 (inactive); in test [16] it was 0.326 (inactive); in test [17], 1.5. Moreover, the composite z-score is -0.243 (inactive) in test [13], -0.174 in test [18], 0.873 (inactive) in test [19] and -1.01 with XIP peptide (Xip251-270).

The values are drawn from PubChem BioAssay.
